Experimental data: the supplement of paper PMC11732987, “Enantioselective OTUD7B fragment discovery through chemoproteomics screening and high-throughput optimisation” (Communications Chemistry, 2025)

Molecular target: T1, OTUD4 (UniProt Q01804)
T1 sequence (whole entry): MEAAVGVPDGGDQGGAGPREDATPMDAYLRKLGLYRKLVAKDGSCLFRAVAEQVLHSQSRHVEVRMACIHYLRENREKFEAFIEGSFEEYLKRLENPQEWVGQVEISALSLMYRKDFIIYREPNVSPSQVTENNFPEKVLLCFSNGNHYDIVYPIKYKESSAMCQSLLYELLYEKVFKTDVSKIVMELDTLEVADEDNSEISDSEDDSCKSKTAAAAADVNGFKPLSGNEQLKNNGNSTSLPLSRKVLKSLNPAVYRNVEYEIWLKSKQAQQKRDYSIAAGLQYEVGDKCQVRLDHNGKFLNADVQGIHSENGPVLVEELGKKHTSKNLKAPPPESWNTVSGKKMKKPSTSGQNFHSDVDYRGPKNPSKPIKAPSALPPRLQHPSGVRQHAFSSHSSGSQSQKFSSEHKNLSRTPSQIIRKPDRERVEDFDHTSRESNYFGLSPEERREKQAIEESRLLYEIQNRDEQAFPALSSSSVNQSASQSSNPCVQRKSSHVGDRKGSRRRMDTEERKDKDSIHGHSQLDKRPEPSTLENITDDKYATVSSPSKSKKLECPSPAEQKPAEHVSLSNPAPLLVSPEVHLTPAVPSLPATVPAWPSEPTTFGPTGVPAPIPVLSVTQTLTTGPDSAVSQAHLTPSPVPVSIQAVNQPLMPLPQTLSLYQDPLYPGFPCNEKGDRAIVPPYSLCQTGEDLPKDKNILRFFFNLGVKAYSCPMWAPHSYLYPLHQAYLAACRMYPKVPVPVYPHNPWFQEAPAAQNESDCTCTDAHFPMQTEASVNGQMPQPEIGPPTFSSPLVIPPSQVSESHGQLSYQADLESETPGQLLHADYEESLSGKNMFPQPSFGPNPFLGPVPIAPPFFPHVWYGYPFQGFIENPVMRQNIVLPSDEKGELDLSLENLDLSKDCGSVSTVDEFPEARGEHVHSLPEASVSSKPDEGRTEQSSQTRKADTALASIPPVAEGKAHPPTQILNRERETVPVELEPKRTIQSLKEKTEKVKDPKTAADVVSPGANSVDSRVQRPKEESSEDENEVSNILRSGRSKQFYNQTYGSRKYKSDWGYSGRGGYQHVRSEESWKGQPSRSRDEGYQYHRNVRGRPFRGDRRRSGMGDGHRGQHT
Experiment: log2 ratio of Biotin-Ahx-Ub-VS probe labelling (fragment/DMSO); higher = less target engagement (more negative = stronger competition), active = hit call of the paper (q ≤ 0.05, log2 ratio ≤ -1)
Details: compound concentration: 200 uM; treatment time: 3 h
Procedure, shortened: (§1)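 HEK293T lysate, 495 µg per sample in Tris/CHAPS/IGEPAL buffer with protease inhibitors, was treated in triplicate with fragment at 200 µM or vehicle for 3 h and then with Biotin-Ahx-Ub-VS at 0.5 µM final for 1 h. Labelled DUBs were NeutrAvidin-enriched, digested with LysC and trypsin, and run by diaPASEF LC-MS/MS. Spectronaut label-free quantities were global-median-normalised, and values are average log2 fragment/vehicle ratios by unpaired t-test on proteins with ≥2 unique peptides.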

Compound	log2 ratio of Biotin-Ahx-Ub-VS probe labelling
CC(NC(=O)CCl)c1cnn(C2CC2)c1 (stereo not given)	-0.268 (inactive)
Cc1nc(-c2cccc(NC(=O)CCl)c2)cs1	-0.305 (inactive)
Cn1cc(CN(Cc2ccc(Cl)cc2)C(=O)CCl)cn1	0.0527 (inactive)
O=C(CCl)NCc1cccc(F)c1	-0.316 (inactive)
CC(=O)C1CCCCN1C(=O)CCl (stereo not given)	0.0774 (inactive)
CC(NC(=O)CCl)c1cc2n(n1)CCCC2.Cl (stereo not given)	0.133 (inactive)
CCN(C(=O)CCl)C1CCCCC1	-0.12 (inactive)
O=C(CCl)Nc1ccccc1C(F)(F)F	-0.356 (inactive)
Cc1ccc(-c2nnc(C)[nH]2)c(NC(=O)CCl)c1	-0.353 (inactive)
O=C(CCl)NC1CCC(C(F)(F)F)CC1 (stereo not given)	-0.576 (inactive)
Cc1ccc(C)c(NC(=O)CCl)c1	-0.598 (inactive)
CC(O)CC1CCN(C(=O)CCl)CC1 (stereo not given)	0.0747 (inactive)
Cc1c(NC(=O)CCl)c(=O)n(-c2ccccc2)n1C	0.11 (inactive)
Cc1ncc2c(n1)CCN(C(=O)CCl)C2	-0.0123 (inactive)
Cc1conc1C1CN(C(=O)CCl)C1	-0.837 (inactive)
Cc1ccc(CC(NC(=O)CCl)c2ccccn2)cc1.Cl (stereo not given)	0.0988 (inactive)
O=C(CCl)N1CCC(c2nc3ccccc3o2)CC1	-0.417 (inactive)
Cc1cc(C2CCCN2C(=O)CCl)nn1C.Cl (stereo not given)	-0.0857 (inactive)

Compound	log2 ratio of Biotin-Ahx-Ub-VS probe labelling
O=C(CCl)Nc1cc2c(cc1Cl)OCCO2	-0.327 (inactive)
O=C(CCl)N1CCC(C(O)c2ccc(F)cc2)CC1 (stereo not given)	-0.0305 (inactive)
Cc1nc(CN2CCCN(C(=O)CCl)CC2)no1.Cl	0.243 (inactive)
Cc1cccn2cc(CCNC(=O)CCl)nc12.Cl	0.123 (inactive)
O=C(CCl)N1CCOC(CCc2ccccc2)C1 (stereo not given)	-0.558 (inactive)
O=C(CCl)N1CCOCCC1c1ccccc1 (stereo not given)	-0.0459 (inactive)
O=C(CCl)N[C@H]1CC[C@@H](CO)CC1	-0.852 (inactive)
O=C(CCl)N1CCOC2(CCC2)CC1	-0.374 (inactive)
CC(NC(=O)CCl)c1ccc2[nH]ncc2c1 (stereo not given)	-0.637 (inactive)
CN(C)C(=O)c1ccc(CNC(=O)CCl)cc1	-0.365 (inactive)
Cc1cnc2[nH]cc(CCNC(=O)CCl)c2c1	-0.139 (inactive)
Cl.Cn1nccc1C(NC(=O)CCl)c1ccccc1 (stereo not given)	-0.894 (inactive)
Cc1cccc(NC(=O)CCl)c1C	-0.0599 (inactive)
Cc1nnc(C(NC(=O)CCl)c2ccccc2)n1C (stereo not given)	0.483 (inactive)
O=C(CCl)NC1CCC2(CC1)OCCO2	-0.376 (inactive)
Cc1cccc2nc(CCNC(=O)CCl)cn12.Cl	-0.21 (inactive)
N#Cc1ccc(Cl)cc1NC(=O)CCl	-1.18 (active)

Molecular target: T2, OTUD5 (UniProt Q96G74)
T2 sequence (whole entry): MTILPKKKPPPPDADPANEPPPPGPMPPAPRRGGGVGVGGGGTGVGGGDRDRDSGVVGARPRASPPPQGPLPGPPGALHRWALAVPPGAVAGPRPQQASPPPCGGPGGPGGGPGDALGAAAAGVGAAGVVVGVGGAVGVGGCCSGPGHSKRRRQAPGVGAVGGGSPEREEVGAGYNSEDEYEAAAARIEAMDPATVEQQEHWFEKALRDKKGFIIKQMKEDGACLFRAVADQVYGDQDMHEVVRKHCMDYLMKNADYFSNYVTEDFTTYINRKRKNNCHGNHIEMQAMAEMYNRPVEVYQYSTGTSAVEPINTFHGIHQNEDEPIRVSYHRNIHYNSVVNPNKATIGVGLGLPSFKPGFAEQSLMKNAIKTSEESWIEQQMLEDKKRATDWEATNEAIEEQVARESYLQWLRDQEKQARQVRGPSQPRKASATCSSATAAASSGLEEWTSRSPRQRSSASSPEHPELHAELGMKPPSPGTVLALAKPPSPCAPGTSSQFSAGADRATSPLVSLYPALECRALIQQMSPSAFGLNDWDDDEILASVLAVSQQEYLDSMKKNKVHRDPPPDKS
Experiment: as above
Details: compound concentration: 200 uM; treatment time: 3 h
Procedure, shortened: as §1

Compound	log2 ratio of Biotin-Ahx-Ub-VS probe labelling
CC(NC(=O)CCl)c1cnn(C2CC2)c1 (stereo not given)	-0.626 (inactive)
Cc1nc(-c2cccc(NC(=O)CCl)c2)cs1	-0.539 (inactive)
Cn1cc(CN(Cc2ccc(Cl)cc2)C(=O)CCl)cn1	-0.592 (inactive)
O=C(CCl)NCc1cccc(F)c1	-0.429 (inactive)
CC(=O)C1CCCCN1C(=O)CCl (stereo not given)	-0.219 (inactive)
CC(NC(=O)CCl)c1cc2n(n1)CCCC2.Cl (stereo not given)	-0.0818 (inactive)
CCN(C(=O)CCl)C1CCCCC1	-0.00145 (inactive)
O=C(CCl)Nc1ccccc1C(F)(F)F	-0.489 (inactive)
Cc1ccc(-c2nnc(C)[nH]2)c(NC(=O)CCl)c1	-0.237 (inactive)
O=C(CCl)NC1CCC(C(F)(F)F)CC1 (stereo not given)	-0.288 (inactive)
Cc1ccc(C)c(NC(=O)CCl)c1	-0.833 (inactive)
CC(O)CC1CCN(C(=O)CCl)CC1 (stereo not given)	-0.195 (inactive)
Cc1c(NC(=O)CCl)c(=O)n(-c2ccccc2)n1C	-0.0203 (inactive)
Cc1ncc2c(n1)CCN(C(=O)CCl)C2	-0.606 (inactive)
Cc1conc1C1CN(C(=O)CCl)C1	-0.861 (inactive)
Cc1ccc(CC(NC(=O)CCl)c2ccccn2)cc1.Cl (stereo not given)	-0.157 (inactive)
O=C(CCl)N1CCC(c2nc3ccccc3o2)CC1	-0.841 (inactive)
Cc1cc(C2CCCN2C(=O)CCl)nn1C.Cl (stereo not given)	-0.157 (inactive)

Compound	log2 ratio of Biotin-Ahx-Ub-VS probe labelling
O=C(CCl)Nc1cc2c(cc1Cl)OCCO2	-0.173 (inactive)
O=C(CCl)N1CCC(C(O)c2ccc(F)cc2)CC1 (stereo not given)	-0.189 (inactive)
Cc1nc(CN2CCCN(C(=O)CCl)CC2)no1.Cl	-0.0201 (inactive)
Cc1cccn2cc(CCNC(=O)CCl)nc12.Cl	0.0126 (inactive)
O=C(CCl)N1CCOC(CCc2ccccc2)C1 (stereo not given)	-0.502 (inactive)
O=C(CCl)N1CCOCCC1c1ccccc1 (stereo not given)	0.0776 (inactive)
O=C(CCl)N[C@H]1CC[C@@H](CO)CC1	-0.686 (inactive)
O=C(CCl)N1CCOC2(CCC2)CC1	-0.595 (inactive)
CC(NC(=O)CCl)c1ccc2[nH]ncc2c1 (stereo not given)	-0.509 (inactive)
CN(C)C(=O)c1ccc(CNC(=O)CCl)cc1	-0.146 (inactive)
Cc1cnc2[nH]cc(CCNC(=O)CCl)c2c1	-0.26 (inactive)
Cl.Cn1nccc1C(NC(=O)CCl)c1ccccc1 (stereo not given)	-0.379 (inactive)
Cc1cccc(NC(=O)CCl)c1C	-0.394 (inactive)
Cc1nnc(C(NC(=O)CCl)c2ccccc2)n1C (stereo not given)	0.385 (inactive)
O=C(CCl)NC1CCC2(CC1)OCCO2	-0.414 (inactive)
Cc1cccc2nc(CCNC(=O)CCl)cn12.Cl	-0.495 (inactive)
N#Cc1ccc(Cl)cc1NC(=O)CCl	-0.589 (inactive)
